FMDV inh: High Throughput Screening for Foot and Mouth Disease Virus Antivirals; AID 1159524, 2015; Potency, µM (series often up to 57.9 µM), without a hit: top-dose activity change, negative = inhibition, actives largely listed as inhibitors; 410,000 tested, 1.2% active; FMDV antiviral cell-based qHTS; calls by dose curve; tested in HEK293T cells; note: read-out not given here; nearly all actives have a fitted effect of over 45% in size
FBPA Giardia inh: qHTS Assay for Inhibitors of Fructose-1,6-bisphosphate Aldolase from Giardia Lamblia | Potency, µM (top dose mostly 59.6 µM), inactives show top-dose activity, negative = inhibition, actives largely listed as inhibitors | AID 2451, 2010 | 290,000 tested, 0.71% active | A8B2U2 | purified Giardia FBPA; active = well fitted inhibition curve with a large enough effect; inconclusive = small, poorly fitted or top-dose-only effect, or effect the other way; note: nearly all actives have a fitted effect of over 55% in size
Target sequence (A8B2U2 whole entry, looked up): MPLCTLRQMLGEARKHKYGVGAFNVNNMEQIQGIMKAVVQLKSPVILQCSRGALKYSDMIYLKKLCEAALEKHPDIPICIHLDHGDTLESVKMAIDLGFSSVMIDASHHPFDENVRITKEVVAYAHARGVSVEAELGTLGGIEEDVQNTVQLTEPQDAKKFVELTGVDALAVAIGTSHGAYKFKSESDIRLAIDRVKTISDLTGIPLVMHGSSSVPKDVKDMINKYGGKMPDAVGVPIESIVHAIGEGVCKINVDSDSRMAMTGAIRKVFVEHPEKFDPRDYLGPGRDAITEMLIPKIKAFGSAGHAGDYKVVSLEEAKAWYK
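Giardia FBPA (40 nM reagent) was preincubated 10 min at RT with compound (up to 57.5 uM final), then substrate plus GAPDH/TPI/NAD/arsenate coupling system with diaphorase/resazurin was added; resorufin fluorescence (525/598 nm) was read after 20 min.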
Vaccinia Venus: qHTS for Stage-Specific Inhibitors of Vaccinia Orthopoxvirus: Venus Reporter Primary qHTS; Vaccinia virus Venus reporter expression, fluorescence; 330,000 tested, 0.46% active; AID 720580, 2013; Potency, µM (titrated, usually from 36.5 µM), inactives show top-dose activity change, negative = inhibition, hits mostly inhibitors; calls by dose curve; tested in A549 cells; note: nearly all actives have a fitted effect of over 30% in size
Vaccinia mCherry: qHTS for Stage-Specific Inhibitors of Vaccinia Orthopoxvirus: mCherry Reporter Primary qHTS. Vaccinia virus mCherry reporter infection, fluorescence. Potency, µM (highest dose often 36.5 µM), for the others: at the top dose activity change, negative = inhibition, usual class: inhibitors. 310,000 tested, 0.63% active. AID 720579, 2013; calls by dose curve; tested in A549 cells; note: nearly all actives have a fitted effect of over 35% in size
The depositor's hits bear a star; i = inactive; ? = inconclusive; nt = not tested or not shown; [ ] = remark or other dose. Sampled rows, rich in hits. Any-hit rate of the full collection: about 2.2%. % is set by controls: 0 for no effect and ±100 for the full control effect; potency is the fitted concentration of half-maximal effect.

SMILES	FMDV inh	FBPA Giardia inh	Vaccinia Venus	Vaccinia mCherry
O=C(c1ccc(F)cc1)C(CN1CCOCC1)c1ccccc1 (stereo not drawn)	8.9µM*	-12%	13µM*	14µM*
COc1cc(NS(C)(=O)=O)ccc1Nc1c2ccccc2nc2ccccc12	-18%	-5%	?	0.5µM*
CC(C)=CCc1c2c(c3occ(-c4ccc(O)c(O)c4)c(=O)c3c1O)C=CC(C)(C)O2	?	-28%	11µM*	10µM*
COc1cc(C(=O)OCC(=O)Nc2ccc(SC(F)F)cc2)cc(OC)c1OC	35µM*	-5%	-22%	-7%
Nc1nc2c(nc(N3CCOCC3)n2COCCO)c(=O)[nH]1	nt	nt	-16%	37%
CC(C)C[C@@H](CN1CCC[C@@H]1CN1C(=S)NC[C@@H]1Cc1ccccc1)N1C[C@H](Cc2ccc(O)cc2)N(CC2CCCCC2)C1=S	0%	nt	-1%	44%
COCc1ccc(CN2Cc3ccccc3OC(c3ccccc3OC)C2)o1 (stereo not drawn)	-3%	nt	5%	-6%
COc1ccc(NC(=O)CCCS(=O)(=O)c2nc(-c3ccc(OC)c(OC)c3)cc(C(F)(F)F)n2)cc1OC	32µM*	nt	-12%[7.34 µM]	-19%[7.34 µM]
Cc1ccc(C)c(N=Nc2ccc(O)c3ncccc23)c1	?	-1%	nt	nt
CC1=C/C(=N\OS(=O)(=O)c2ccccc2)C(C)=CC1=O	4.5µM*	7.9µM*	-26%	?
O=C(Nc1ccc(Cl)c([N+](=O)[O-])c1)c1ccc(NCCCN2CCOCC2)c([N+](=O)[O-])c1	8%	11%	nt	nt
CN(C)C(=O)COc1ccccc1C(=O)OCC(=O)Nc1ccc(Oc2ccc(Br)cc2)cc1	nt	nt	-22%	-12%
O=C(CN1C(=O)/C(=C2\SC(=S)N(C3CCS(=O)(=O)C3)C2=O)c2ccccc21)Nc1ccc(F)cc1 (stereo not drawn)	13µM*	-14%	-9%	-27%
COC(=O)[C@@H]1CCCN1C(=O)c1c(OC)cc(=O)n2c1CCN(Cc1c(C)[nH]c3ccccc13)CC2	14%	nt	-17%	-13%
CC(C)c1nc(SCC(=O)N2CCN(c3ccccc3)CC2)c2c(=O)n(C)c(=O)n(C)c2n1	20µM*	1%	-12%	i
Cc1cc(N2CCN(C(=O)c3ccco3)CC2)n2ncc(-c3ccccc3)c2n1	-5%	14%	-18%	nt
COc1ccc(Cl)cc1N(C)c1nc(N2CCN(S(=O)(=O)c3ccc(C)cc3)CC2)c2ccccc2n1	nt	nt	-7%	i
CCC1CCCCN1S(=O)(=O)c1ccc(NC(=O)c2nc(S(C)(=O)=O)ncc2Cl)cc1 (stereo not drawn)	32µM*	9%	?	?
CCC(=O)NC(c1ccco1)c1cc(Cl)c2cccnc2c1O (stereo not drawn)	-15%	3%	?	7.9µM*
CN(C)c1ccc(N=Nc2ccc(C(=O)O)cc2)cc1	11µM*	?	-9%	i
Cc1ccc(C(=O)Nc2ccc(Cl)cn2)cc1	-10%	-14%	-28%	?
CCn1c(=O)n(C2=C(CO)CN(CC3CCCCCCC3)CC2)c2ccccc21	-15%	-7%	nt	nt
NC(=O)C1=C(c2ccccc2)c2ccccc2C1=O	32µM*	nt	1%	-1%
O=[N+]([O-])c1cc(S(=O)(=O)N2CCCCCC2)ccc1F	?	11%	14µM*	?
CC(C)(C)c1ccc(S(=O)(=O)/N=C2\C=C(NS(=O)(=O)c3ccccc3)C(=O)c3ccccc32)cc1	28%	?	7%	i
SMILES	FMDV inh	FBPA Giardia inh	Vaccinia Venus	Vaccinia mCherry
CC(Oc1ccccc1)C(=O)Nc1ccc(C(=O)OCc2cc(=O)n3ccsc3n2)cc1 (stereo not drawn)	25µM*	nt	-3%	-8%
CCc1nn2c(=O)cc(COC(=O)c3ccc(NC(=O)C4CCCCC4)cc3)nc2s1	-2%	nt	-17%	i
CCOc1cc(/C=C\[N+](=O)[O-])ccc1OCC(=O)Nc1ccccc1C	25µM*	-3%	?	-13%
Cc1cnc(C)c(-c2ccc(F)c3c2OC(CNC(=O)/C=C/c2cccs2)C3)n1 (stereo not drawn)	?	nt	-12%	-6%
COc1cc(/C=C(\C#N)C(=O)NC2CCCCC2C)ccc1OS(=O)(=O)c1ccc(C)cc1 (stereo not drawn)	25µM*	-1%	0%	-10%
CN1C(=O)CC(CC(=O)N2CCCCC2CCO)(c2cccc(F)c2)C1=O (stereo not drawn)	8%	nt	0%	-10%
COc1ccc(OC)c(/C=C/c2cc3ccccc3cn2)c1	nt	nt	-41%	?
COc1ccc(NC(=O)N2c3ccccc3C(C)=CC2(C)C)cc1	-26%	-2%	-2%	-5%
CN(C)c1ccc(/C=C/c2nc3ccccc3o2)cc1	nt	nt	-18%	24%
CN(C)c1ccc(/C=C/c2ccnc3ccc(I)cc23)cc1	nt	nt	25%	-20%
CCN(CC)S(=O)(=O)c1ccc(N/N=C/c2cccnc2)nc1	5%	2%	nt	nt
C=CCc1ccccc1OCC(O)CN1CCN(CCN2C(=O)c3cccc4cccc(c34)C2=O)CC1 (stereo not drawn)	28µM*	-18%	?	?
CC(Sc1nnc(-c2ccccc2)n1C)C(=O)NCc1ccco1 (stereo not drawn)	nt	nt	-15%	-9%
CN(C)CCNc1ncnc2c1sc1nc(-c3ccccc3)c3c(c12)CCCC3	?	11%	10µM*	?
O=C(/C=C/c1ccc(F)cc1)NNC(=O)CCN1CCN(Cc2ccccc2)CC1	-21%	3%	?	11µM*
O=C(C[n+]1cccc2cccc(O)c21)c1ccc2ccccc2c1	nt	nt	35%	30%
COc1ccc(-c2nc(CSCC(=O)N3CCN(c4ccc(F)cc4)CC3)c(C)o2)cc1	13µM*	nt	?	?
Cc1ccc(C)c(N2CCN(C(=O)C3CCN(c4nc(C)cc(C)n4)CC3)CC2)c1	18µM*	0%	nt	nt
COc1cc2c(cc1OC)C(C)N(C(=O)C1COc3ccccc3O1)CC2 (stereo not drawn)	25µM*	0%	-15%	nt
CCOC(=O)c1ccc(-[n+]2c(-c3ccccc3)cc(-c3ccccc3)cc2-c2ccccc2)cc1	-20%	nt	?	i
Cc1cnc(/C=C/c2ccc(N(C)C)cc2)cn1	nt	nt	-30%	?
Cc1cc(Cl)n2c(nc3cc(F)c(F)cc32)c1C#N	18µM*	0%	-23%	?
O=[N+]([O-])c1ccc(O)c(/C=N/Nc2ccc(Cl)nn2)c1	44%	24%	?	1.1µM*

Screening data: PubChem, National Center for Advancing Translational Sciences (NCATS)
